Where “and” joins values, the source holds several entries; their conditions need not be identical. Identical values can stand only once. Inconclusive results are not listed. Entries that show only a call come without a potency. Calls of active or inactive are those of the source. Calls follow the shape of the dose curve; as a rule, active = well fitted cell-killing curve with a large enough effect in the repeat runs; inconclusive = weak or mixed curves, or effect the other way; inactive = flat fitted curve, though single readings scatter.
Assay: Nuclear factor erythroid 2-related factor 2/antioxidant responsive element (Nrf2/ARE) small molecule agonists: qHTS cell viability counter screen in human keratinocytes (AID 1919968); also: nearly all actives have a fitted effect of over 55% in size
Details: KeratinoSens HaCaT ARE cells viability, CellTiter-Fluor, 24 h; series mostly up to 92.4 µM
Excerpt: U.S. Tox21 Program National Center for Advancing Translational Sciences [NCATS] Division of Preclinical Innovation [DPI] U.S. Environmental Protection Agency [EPA] National Institutes of Environmental Health Sciences [NIEHS] National Toxicology Program [NTP] U.S. Food and Drug Administration [FDA] Tox21 Assay Overview: Oxidative stress has been implicated in the pathogenesis of a variety of diseases ranging from cancer to neurodegeneration. The antioxidant response element (ARE) signaling pathway plays an important role in the amelioration of oxidative stress. The KeratinoSens (Givaudan, Switzerland) is an in vitro test method which quantifies luciferase induction as a measure of activation of Keap1-Nrf2-antioxidationt/electrophile response element (ARE) dependant pathway in HaCaT human keratinocytes stably transfected with a selectable plasmid. The KeratinoSens assay is a cell-based assay with a reporter cell line to detect potential skin sensitizers by their ability to induce the Nrf2/ARE-response. The activation of the report gene under culture conditions can be detected by ONE-Glo Luciferase Assay System (Promega, Madison, WI). This cell line has been used to screen the Tox21 10K compound library to identify agonists that induce oxidative stress. The cytotoxicity of the Tox21 compound library against the KS-ARE cell line was tested in parallel by measuring the cell viability using CellTiter- Fluor assay system (Promega, Madison, WI) in the same wells.
Tox21 Assay Protocol Summary: HaCaT derived cell line KeratinoSens were dispensed at 1,500 cells/5uL/well in 1536-well white wall/solid bottom plates using a Multidrop Combi (ThermoFisher Scientific, Waltham, MA) dispenser. After the assay plates were incubated at 37 C/5% CO2 for 5 h, 23 nL of compounds dissolved in DMSO, positive controls or DMSO only was transferred to the assay plate by a pintool workstation (Kalypsys, San Diego, CA). The plates were incubated at 37 C/5% CO2 for 23 h, followed by addition of 1uL/well of CellTiter-Fluor reagent into the assay plates using a Flying Reagent Dispenser (Aurora Discovery, San Diego, CA) for cell viability readout that measures cytotoxicity. After 1 h incubation at 37 C/5% CO2 the fluorescence intensity was measured using a ViewLux (PerkinElmer, Shelton, CT) plate reader.
Potency is read from the fitted curve at half-maximal effect.

SMILES | Potency
O=C(O)C(F)(F)C(F)(F)C(F)(F)C(F)(F)C(F)(F)C(F)(F)F | inactive
Clc1ccc(Cl)c(Cl)c1 | inactive
C=CCSSCC=C | inactive
Cc1cc(Cl)ccc1N=CN(C)C | inactive
O=[N+]([O-])c1cccc2ccccc12 | inactive
O=P(O)(O)CN(CP(=O)(O)O)CP(=O)(O)O | inactive
O=C(O)c1ccc(=O)[nH]c1 | inactive
CNC(=O)CSP(=S)(OC)OC | inactive
CC(C)Nc1ccc(Nc2ccccc2)cc1 | 30.5 µM (active)
CC(C)c1ccc(OP(=O)(Oc2ccc(C(C)C)cc2)Oc2ccc(C(C)C)cc2)cc1 | inactive
Cc1ccccc1[N+](=O)[O-] | inactive
CC(C)Oc1cc(-n2nc(C(C)(C)C)oc2=O)c(Cl)cc1Cl | inactive
COc1ccc2c(c1OC)C(=O)O[C@@H]2[C@H]1c2cc3c(cc2CCN1C)OCO3 | inactive
CCCN(CCC)N=O | inactive
CCC(CC)Nc1c([N+](=O)[O-])cc(C)c(C)c1[N+](=O)[O-] | inactive
CC1(C)Cc2cccc(O)c2O1 | inactive
CCC(C)(C)c1ccc(O)c(C(C)(C)CC)c1 | 13.5 µM (active) and 24.3 µM (active)
CCCCOC(=O)COC(=O)c1ccccc1C(=O)OCCCC | inactive
C[C@@H]1O[C@@H](O[C@H]2C[C@@H](O)[C@]3(CO)[C@H]4[C@H](O)C[C@]5(C)[C@@H](C6=CC(=O)OC6)CC[C@]5(O)[C@@H]4CC[C@]3(O)C2)[C@H](O)[C@H](O)[C@H]1O | 730 nM (active) and 1.06 µM (active)
ClC(Cl)(Cl)c1ccccc1 | inactive

SMILES | Potency
COC(=O)Cc1ccccc1 | inactive
c1ccc(Nc2ccc3ccccc3c2)cc1 | 68.2 µM (active)
CC(Cl)C(=O)O (stereo not given) | inactive
COC(=O)Nc1nc2ccccc2[nH]1 | inactive
Nc1c(Br)cc([N+](=O)[O-])cc1[N+](=O)[O-] | inactive
BrCCc1ccccc1 | inactive
CON(C)C(=O)Nc1ccc(Cl)c(Cl)c1 | inactive
Clc1cccc(C(Cl)(Cl)Cl)n1 | inactive
Cc1ccccc1N | inactive
CC(=O)C1CCOC1=O (stereo not given) | inactive
CNC(C)(C)Cc1ccccc1 | inactive
Oc1ccc(Cl)cc1 | inactive
Oc1c(Cl)c(Cl)c(Cl)c(Cl)c1Cl | 30 µM (active)
CCCC[N+]1(C)CCCC1 | inactive
O=C(NCc1cccnc1)Nc1ccc([N+](=O)[O-])cc1 | inactive
CN(C)c1nc(=O)n(C2CCCCC2)c(=O)n1C | inactive
CN(C)N | inactive
CCCOC(=O)c1cncn1C(C)c1ccccc1 (stereo not given) | inactive
N#CCCCl | inactive
CCC(=O)OC1(c2ccccc2)CCN(C)CC1 | inactive

Reference: PubChem BioAssay (Tox21)
